Here are results for 20 molecules from PubChem BioAssay (NCI).

This is part of a sample that, as a whole, favours compounds with a hit. Of some 79,000 tested, about 15% had one in any assay. A number with no mark means an inactive call. Active and inactive are the calls of the source. No stated cut-off is given here; in the data, active means growth inhibition above about 70%; inactive means the rest.

Assay [1] in a line: NCI Yeast Anticancer Drug Screen. Data for the rad50 strain (AID 155).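 Further: 0% = growth of vehicle-only cultures of the same strain.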 Particulars: S. cerevisiae rad50 strain growth inhibition; at 50.0 µM; active compounds read high. An outline of the steps:
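Growth of the mutant yeast was measured after compound exposure and referenced to vehicle-treated cultures.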

Assay [2] in a line: NCI Yeast Anticancer Drug Screen. Data for the mec2-1 strain (AID 157). Particulars: S. cerevisiae mec2-1 strain, at 50.0 µM, active compounds read high. The essentials:
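Readout is yeast growth inhibition, normalised to vehicle-treated controls, in the mec2-1 strain exposed to compound.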

The nature of assay [3]: NCI Yeast Anticancer Drug Screen. Data for the sgs1 mgt1 strain (AID 161).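 Further: 0% = growth of cultures given vehicle only.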 The note with it: S. cerevisiae sgs1 mgt1 strain, at 50.0 µM, active compounds read high. An outline of the steps:
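Growth of a repair-deficient yeast mutant was monitored after compound treatment and expressed as inhibition relative to vehicle-treated cultures.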

Assay [4] in a line: NCI Yeast Anticancer Drug Screen. Data for the cln2 rad14 strain (AID 165).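 Further: 0% = growth equal to vehicle treated cultures.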 Particulars: S. cerevisiae cln2 rad14 strain, at 50.0 µM, active compounds read high. An outline of the steps:
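Relative to vehicle controls, growth inhibition of compound-treated cln2 rad14 yeast was recorded.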

Assay [5] can be described thus: NCI Yeast Anticancer Drug Screen. Data for the bub3 strain (AID 167). The note with it: S. cerevisiae bub3 mutant strain, at 50.0 µM, active compounds read high. An outline of the steps:
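Whole-cell yeast assay. The mutant strain was incubated with compounds, and growth inhibition was determined by comparison with vehicle-treated cells.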

Assay [6] is described as follows: NCI Yeast Anticancer Drug Screen. Data for the mlh1 rad18 strain (AID 175). Particulars: S. cerevisiae mlh1 rad18 strain growth inhibition; at 50.0 µM; active compounds read high. The essentials:
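Test agents were incubated with a yeast strain of defined genotype (DNA damage repair defect). Inhibition of growth was derived by comparison with vehicle-exposed cultures.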

Consider `C=CCSc1nc2c(=O)[nH]cnc2n1C1OC(CO)C(O)C1O` (stereo not given), for which the growth inhibition in assay [1] was -7.35%; in assay [2] it was 4%; in assay [3], -3.1%; in assay [4], -0.35%; in assay [5] it was -8.1%; in assay [6], -12.7%.

For `CCCCCCCCCCCCCCNCCCCCCCCCCCCCC`, the growth inhibition in assay [1] was 21%; in assay [2] it was -9%; in assay [3], 23.8%; in assay [4], 32.2%; in assay [5] it was 17.1%; in assay [6] it was 17.4%.

Take `CC(=O)/C(=C/N1C(=O)CC(=O)NC1=S)C(=O)Nc1ccccc1`: the growth inhibition in assay [1] was -24.8%; in assay [2] it was -26.5%; in assay [3], -39.9%; in assay [4], 3.85%; in assay [5], -17.5%; in assay [6], -20.7%.

With `CCOC(=O)c1c(NC(=O)CCl)ssc1=S`, the growth inhibition in assay [1] is 15.2%; in assay [2], 28.4%; in assay [3] it was 42.5%; in assay [4], 22.8%; in assay [5] it was 4.7%; in assay [6], 43.6%.

Consider `O=C1C/C(=C\c2ccccc2O)C(=O)c2ccccc21`, for which the growth inhibition in assay [1] is 66.3%; in assay [2] it was 61.1%; in assay [3], 83.4% (active); in assay [4], 57.8%; in assay [5], 54.8%; in assay [6], 82.8% (active).

Take `CC(C)Cc1ccc(C(C)CC2=CCC(CN(C)C)C2=O)cc1` (stereo not given): the growth inhibition in assay [1] is 79.2% (active); in assay [2] it was 91.5% (active); in assay [3], 90.2% (active); in assay [4] it was 84.4% (active); in assay [5], 88.7% (active); in assay [6], 89.3% (active).

For the molecule `Cc1c(C)c2ccc(OC(C)C(=O)O)cc2oc1=O` (stereo not given), the growth inhibition is -10.9% in assay [1]; 0.8% in assay [2]; 22.2% in assay [3]; 31.5% in assay [4]; 10.1% in assay [5]; 36% in assay [6].

For the molecule `O=C1CCc2cc3c(cc21)CC1(Cc2cc4c(cc2C1)CCCC4)C3`, the growth inhibition was -28.4% in assay [1]; -8.8% in assay [2]; -22.2% in assay [3]; -18.1% in assay [4]; 17.2% in assay [5]; -20.3% in assay [6].

For the molecule `O=C1CCc2nc(=O)c3c4ccccc4ccc3n21`, the growth inhibition was 3.95% in assay [1]; 1.55% in assay [2]; -5.35% in assay [3]; -36.5% in assay [4]; -3.95% in assay [5]; -0.2% in assay [6].

Consider `O=[N+]([O-])c1ccsc1Cl`, for which the growth inhibition in assay [1] is -7.85%; in assay [2], -3.6%; in assay [3], -14.6%; in assay [4], -40.2%; in assay [5] it was -4.1%; in assay [6], -5.05%.

Regarding `OC1CC2CCCCC2CC1Cl` (stereo not given), the growth inhibition in assay [1] is 6.15%; in assay [2], 1.35%; in assay [3] it was 0.7%; in assay [4] it was -16.6%; in assay [5] it was -19.1%; in assay [6], 5.5%.

On to `NC(=S)Nc1ccccc1Cl`, for which the growth inhibition in assay [1] is -14.3%; in assay [2] it was -6.2%; in assay [3], 15.6%; in assay [4] it was -18.1%; in assay [5] it was -10.8%; in assay [6], 10.6%.

Take `CCCCCC1SCC(=O)N1c1nncs1` (stereo not given): the growth inhibition is -1.7% in assay [1]; -21.1% in assay [2]; 14.3% in assay [3]; 5.85% in assay [4]; 6.65% in assay [5]; 12.5% in assay [6].

Take `O=C(COc1ccc(Cl)c(Cl)c1)NCc1cccc(Cl)c1`: the growth inhibition is 6.1% in assay [1]; -8.65% in assay [2]; -1.7% in assay [3]; -2.85% in assay [4]; 36.4% in assay [5]; 30.9% in assay [6].

For the molecule `O=C(O)COc1cccc(O)c1`, the growth inhibition in assay [1] was -26.4%; in assay [2], -24.2%; in assay [3], -39.6%; in assay [4], -13.1%; in assay [5], -27.9%; in assay [6] it was -20.1%.

For `C/C(=N\NC(=O)CC(=O)N(C(=O)c1ccccc1Cl)c1ccc(C)cc1)c1ccc(Cl)cc1`, the growth inhibition in assay [1] is -0.5%; in assay [2] it was -8.95%; in assay [3] it was -25.4%; in assay [4], -15.8%; in assay [5] it was -4.25%; in assay [6], -6.1%.

As for `COc1cc(NS(C)(=O)=O)ccc1Nc1c2ccccc2nc2c1[nH]c1ccc(NC3OC(CO)C(O)C(O)C3O)cc12` (stereo not given), the growth inhibition in assay [1] is 53.8%; in assay [2] it was -4.9%; in assay [3], 3.35%; in assay [4], 0.2%; in assay [5] it was -26.3%; in assay [6], -27.6%.

Regarding `Cn1cnc(=O)c2n[nH]nc21`, the growth inhibition is 3.95% in assay [1]; 16.6% in assay [2]; -1.1% in assay [3]; -1.45% in assay [4]; -11.4% in assay [5]; 0.65% in assay [6].

For the molecule `CC(=O)NC1=C(C)C(=O)c2c(nc3n2CCC3OC(=O)c2ccccc2)C1=N` (stereo not given), the growth inhibition in assay [1] is 15%; in assay [2], -8.3%; in assay [3] it was 22%; in assay [4] it was 6%; in assay [5], 26.9%; in assay [6], -34%.

Take `CCCCCCCCCCCCCCCCCCSc1ccc2ccccc2c1`: the growth inhibition was 37.5% in assay [1]; -10.5% in assay [2]; 20.4% in assay [3]; -14.1% in assay [4]; 0.6% in assay [5]; -5.7% in assay [6].
